Assay outcomes (PubChem)
NPSR antag: neuropeptide S receptor (human) antagonism, cAMP; Q6W5P4; CHO-NPSR cells, cAMP TR-FRET, antagonist mode; Potency, µM (highest dose often 38.3 µM), inactives show at the top dose activity change, negative = inhibition, usual class: inhibitors; hit rate 1% among 220,000; also: % is scaled to controls: 0 for no effect and ±100 for the full control effect; nearly all actives have a fitted effect of over 50% in size
Target sequence (Q6W5P4 whole entry, looked up): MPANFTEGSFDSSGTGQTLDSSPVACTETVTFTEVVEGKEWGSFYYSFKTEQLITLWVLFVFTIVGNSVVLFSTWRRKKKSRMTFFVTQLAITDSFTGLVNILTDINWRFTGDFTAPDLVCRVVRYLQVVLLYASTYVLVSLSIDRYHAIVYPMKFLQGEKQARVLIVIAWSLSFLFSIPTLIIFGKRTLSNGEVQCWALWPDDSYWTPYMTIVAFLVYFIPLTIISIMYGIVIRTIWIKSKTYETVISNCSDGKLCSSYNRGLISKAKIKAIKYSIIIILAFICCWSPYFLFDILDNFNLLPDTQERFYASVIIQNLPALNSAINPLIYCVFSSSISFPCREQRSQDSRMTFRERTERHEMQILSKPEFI
Sfp PPTase inh: Sfp phosphopantetheinyl transferase inhibition | Q9F4F7 | Biochemical Sfp PPTase activity, qHTS | Potency, µM, for the others: largest response in the series, negative = inhibition, actives largely listed as inhibitors | hit rate 3.5% among 310,000 | AID 1490;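 also: the enzyme is Sfp with the accession as filed and its product quenches rhodamine fluorescence; 0% = enzyme reaction without inhibitor and -100% = no enzyme wells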
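Compounds were incubated with enzyme (final 15 nM) for 15 min at room temperature before substrate addition started the reaction. Fluorescence at 525 nm excitation, 598 nm emission was recorded immediately and after 30 minutes.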
Epigenetic reg: epigenetic control regulation, reporter derepression | murine LDR cells, GFP reporter derepression, 30 h | Potency, µM (highest dose often 53.9 µM), for the others: top-dose GFP activation, most hits filed as activators | hit rate 0.2% among 280,000 | AID 1865; also: % of control where 0% means no effect; nearly all actives have a fitted effect of over 60% in size
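Murine LDR cells carrying a silenced, genomically integrated CMV-driven GFP reporter were exposed to compound for 30 hours at 37 C. After PBS washes, GFP-positive cells (20–120 um objects) were counted by laser-scanning microplate cytometry.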
IMPase Li inh: cell-permeable IMPase inhibitors with lithium potentiation; hit rate 0.35% among 210,000; Potency, µM (highest dose often 59.4 µM), without a hit: top-dose activity, negative = IMPase inhibition, hits mostly inhibitors; CHO-M1 cells, IP1 TR-FRET (IP-One), carbachol + lithium;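 also: IP1 builds up when IMPase is blocked and the TR-FRET signal falls; plate controls were basal vehicle for no effect and high inhibitor control for full effect; nearly all actives have a fitted effect of over 50% in size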
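Test compounds were applied to CHO-M1 cells previously cultured for 16–30 h at 2000 per well. A small lithium amount accompanied them; after 30 min at 37C, IP1 was quantified by TR-FRET.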
KAT2A inh: GCN5L2 (KAT2A) acetyltransferase inhibition | GCN5L2 HAT assay, ThioGlo1 CoA-SH fluorescence | Potency, µM (series often up to 58.9 µM), inactives show at the top dose activity change, negative = inhibition, hits mostly inhibitors | hit rate 0.21% among 390,000; also: % is scaled to controls: 0 for no effect and ±100 for the full control effect
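GCN5L2 (20 nM) in 50mM HEPES pH 7.5, 0.1mM EDTA, 0.01% Tween-20 preincubated 15 min with compounds at room temperature. Reaction started with H3(1-25) 75uM, acetyl-CoA 70uM, ThioGlo1 50uM; CoA-thiol fluorescence (Ex340/Em540) read at 0 and 20 min.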
KDM4E inh: inhibitors of human JMJD2E histone demethylase. JMJD2E catalytic domain, FDH-coupled NADH fluorescence (FDH is formaldehyde dehydrogenase). AID 2147. Potency, µM (highest dose often 57.1 µM), for the others: at the top dose activity change, negative = inhibition, usual class: inhibitors. B2RXH2. hit rate 1.6% among 230,000; active = well fitted inhibition curve with a large enough effect, not every such curve was filed as active; inconclusive = small, poorly fitted or top-dose-only effect, or another doubt; inactive = no such curve, though single readings can be large or run the other way;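 also: 0% = wells with enzyme and -100% = buffer wells without enzyme; nearly all actives have a fitted effect of over 50% in size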
Target sequence (B2RXH2 1-337 limits assumed): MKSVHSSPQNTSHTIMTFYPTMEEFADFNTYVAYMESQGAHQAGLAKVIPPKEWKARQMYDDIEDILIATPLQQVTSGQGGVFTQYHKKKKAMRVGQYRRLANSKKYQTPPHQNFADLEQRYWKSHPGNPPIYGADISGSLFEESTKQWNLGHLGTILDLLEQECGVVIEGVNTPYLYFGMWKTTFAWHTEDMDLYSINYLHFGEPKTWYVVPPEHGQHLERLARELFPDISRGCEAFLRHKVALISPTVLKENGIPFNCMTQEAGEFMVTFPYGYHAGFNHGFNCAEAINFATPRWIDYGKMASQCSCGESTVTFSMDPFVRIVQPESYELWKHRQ
* marks the source's active call; other numbers are inactive results; ? = inconclusive; . = no result shown; [ ] = another dose, or the depositor's remark. The list is not random: actives were taken first. Their share in the collection is about 3.6%. Unless noted, calls follow the shape of the dose curve; as a rule, active = well fitted curve in the direction sought with a large enough effect; inconclusive = small, poorly fitted or top-dose-only effect, or another doubt; inactive = no such curve, though single readings can be large; an effect the other way counts as inactive or inconclusive. Potency is read from the fitted curve at half-maximal effect.

SMILES	NPSR antag	Sfp PPTase inh	Epigenetic reg	IMPase Li inh	KAT2A inh	KDM4E inh
CN(C)C1C(=O)C(C(N)=O)=C(O)[C@@]2(O)C(=O)C3=C(O)c4c(O)cccc4[C@@](C)(O)C3[C@H](O)C12 (stereo partly specified)	.	56.2µM*	1.1%	3.16µM*	?	2µM*
CCCCOCC1CO1 (stereo unspecified)	.	.	.	-10.3%	.	.
O=C(O)CBr	.	.	.	11.4%	.	.
CN1C(=O)/C(=C\c2ccc(Br)s2)C(=O)NC1=S	.	39.8µM*	.	.	-27.9%	.
CCCCn1c(O)c(/C=N/NC(=O)c2ccncc2)c(=O)[nH]c1=O	6.6%[7.67 µM]	-5.0%	-1.4%	.	-6.6%	8.91µM*
Cc1ccc(-n2c(O)c(C=NCc3ccco3)c(=O)[nH]c2=S)cc1C	-7.3%[7.67 µM]	20µM*	2.7%	.	-10.0%	?
O=C1NC(=S)NC(=O)C1=Cc1ccc(Br)s1	.	15.8µM*	.	.	?	.
C=CCn1cc(C=C2C(=O)N(C)C(=O)N(C)C2=O)c2ccccc21	.	-5.0%	.	.	2.0%	.
Cc1cc(/C=C2\C(=O)NC(=S)N(C)C2=O)c(C)n1C1CCCCC1	-35.2%	?	?	20.6%	1.2%	-4.0%
CC[C@H](/C=C/[C@@H](C)[C@H]1CC[C@H]2C3CC=C4C[C@@H](O)CC[C@]4(C)C3CC[C@]12C)C(C)C (stereo partly specified)	.	34.1%	0.0%	1.5%	-7.6%	-0.9%
COC1=CC(=O)OC(CCc2ccccc2)C1 (stereo unspecified)	.	.	.	16.5%	.	.
Cc1cc(C)c(-n2c(O)c(/C=N/NC(=O)c3ccncc3)c(=O)[nH]c2=O)c(C)c1	2.0%	12.7%	1.1%	.	-5.8%	14.1µM*
CCCCC(=O)N/N=C/c1c(O)n(Cc2ccco2)c(=O)[nH]c1=O	27.8%	-24.0%	0.0%	1.8%	-0.7%	25.1µM*
CN1C(=O)C(Cc2cccc3ccccc23)C(=O)N(C)C1=O	-17.0%[46.1 µM]	-45.7%	4.8%	21.4%[38.3 µM]	0.5%	-25.6%
Cc1cc(C=C2C(=O)NC(=S)NC2=O)c(C)n1-c1ccc2c(c1)OCO2	12.6µM*	44.7µM*	6.2%	10.9%	37.4%	6.8%
O=C1NC(=S)N(c2ccccc2F)C(=O)/C1=C\c1cccs1	?	11.2µM*	?	-2.1%	-18.9%	-6.2%
Oc1cccc(Cl)c1	.	.	.	3.8%	.	.
Cc1cccc(N2C(=O)/C(=C/c3ccc(N4CCN(C)CC4)o3)C(=O)NC2=S)c1C	-21.0%	63.1µM*	-3.6%	2.7%	0.0%	2.0%
Nc1ccccc1-c1ccccc1	.	.	.	-4.1%	.	.
Cn1ncnc2c(=O)n(C)c(=O)nc1-2	1µM*	?	4.1%	20.9%[38.3 µM]	-2.2%	3.98µM*
CC(C)(C)C(=O)CP(=O)(O)O	.	.	.	0.4%	.	.
FC(F)(F)c1ccc(Cl)cc1	.	.	.	-8.7%	.	.
S=P(Nn1cnnc1)(c1ccc(Br)cc1)c1ccc(Br)cc1	-42.2%	79.4µM*	7.0%	-9.5%	-7.1%	-24.7%
O=c1ccc2cc(O[C@H]3O[C@@H](CO)[C@@H](O)[C@@H](O)[C@@H]3O)c(O)cc2o1	.	27.6%	5.2%[16.9 µM]	-13.2%	?	?
CCN(CC)P(=S)(c1c(C)nc2ccccn12)c1c(C)nc2ccccn12	-51.4%	50.1µM*	0.0%	5.1%	-16.9%	-15.2%
SMILES	NPSR antag	Sfp PPTase inh	Epigenetic reg	IMPase Li inh	KAT2A inh	KDM4E inh
COc1ccc(N2C(=O)/C(=C/c3ccc(C)o3)C(=O)NC2=S)c(OC)c1	.	39.8µM*	.	.	-26.5%	.
C=CC(=C)C	.	.	.	-9.6%	.	.
C=CCc1cc(C=C2C(=O)N(C)C(=O)N(C)C2=O)cc(OCC)c1OCc1ccccc1	-35.2%	31.6µM*	-7.0%	-6.2%	-11.9%	-19.7%
C/C=C(\C)C(=O)OC1C(C)=C2C(C1OC(=O)CCCCC)C(C)(OC(C)=O)CC(OC(=O)CCC)C1(O)C2OC(=O)C1(C)O (stereo unspecified)	3.98µM*	28.5%	?	.	?	-11.8%
ClP(Cl)(Cl)(Cl)Cl	.	.	.	-8.1%	.	.
COc1cc2c3cc1Oc1c(OC)c(OC)cc4c1[C@@H](Cc1ccc(OC(=O)c5ccc([N+](=O)[O-])cc5)c(c1)Oc1ccc(cc1)C[C@@H]3N(C)CC2)N(C)CC4	.	?	.	.	0.0%	.
COc1cccc(-n2c(CNC(=O)OC(C)(C)C)n[nH]c2=S)c1	2.5%[46.1 µM]	50.1µM*	0.8%	.	-4.7%	0.0%
CC(C)[C@]1(O)[C@@H](OC(=O)c2ccc[nH]2)[C@]2(O)[C@@]3(C)C[C@@]4(O)O[C@@]5([C@H](O)[C@@H](C)CC[C@]35O)[C@]2(O)[C@]41C	.	.	.	4.1%	.	.
CCn1c(O)c(/C=N/NC(=O)c2ccncc2)c(=O)[nH]c1=S	7.2%	-6.5%	1.3%	-9.2%	-15.8%	-2.0%
CN1C(=O)C(Cc2c[nH]c3ccccc23)C(=O)N(C)C1=O	2.6%[46.1 µM]	39.8µM*	0.0%	8.9%[38.3 µM]	2.0%	?
CCCCC/C=C\C/C=C\CCCCCCCCCC(=O)NCCc1ccc(O)c(O)c1	.	13.6%	2.3%	6.8%	.	-2.8%
C[C@@H](Cc1ccc(Cl)cc1Cl)NO	.	.	.	-6.9%	.	.
CCOc1ccc(C(C)=O)cc1Cc1c(O)[nH]c(=S)[nH]c1=O	.	44.7µM*	.	.	14.1µM*	.
CCOc1ccc(Cc2c(O)[nH]c(=O)[nH]c2=O)cc1	2.6%[46.1 µM]	20µM*	-2.1%	18.4%[38.3 µM]	1.9%	-22.5%
O=c1[nH]c(=O)n(Cc2ccccc2)c(O)c1C=Nc1ccc(CN2CCOCC2)cc1	-18.4%[46.1 µM]	56.2µM*	-8.1%	.	-1.0%	?
CCc1ccccc1N1C(=O)/C(=C/c2ccc(N3CCN(C)CC3)o2)C(=O)NC1=S	-19.3%	-6.9%	-0.7%	11.0%	0.5%	-12.3%
Cc1ccccc1N1C(=O)NC(=O)/C(=C/c2ccc(N3CCOCC3)o2)C1=O	12.4%	8.3%	-0.8%	.	-8.7%	?
Nc1c([N+](=O)[O-])ccc(Oc2ccccc2)c1Cl	.	-17.7%	.	.	5.4%	.
C=CCc1cc(C=C2C(=O)NC(=O)NC2=O)cc(OC)c1OCc1ccc(C(=O)O)cc1	-23.9%	56.2µM*	-0.1%	2.5%	-7.2%	?
CCOc1ccc(N2C(=O)/C(=C/c3ccco3)C(=O)NC2=S)cc1	.	35.5µM*	.	.	22.4µM*	.
O=C(CNC(=O)OCc1ccccc1)Nc1ccc(Br)cc1C(=O)c1ccccc1Cl	-48.5%	28.2µM*	0.0%	18.8%	-1.6%	-16.5%
